# HP1b chromo inh: HTS for Inhibitors of HP1-beta Chromodomain Interactions with Methylated Histone Tails. actives 0.56% (n = 390,000). AID 540317, 2011. Potency, µM (series often up to 114 µM), usual class: inhibitors. AlphaScreen HP1-beta / biotin-H3K9me3 peptide binding. Chromobox protein homolog 1 (Homo sapiens), P83916; note: nearly all actives have a fitted effect of over 70% in size
#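 Compound inhibition of the preformed complex between 50 nM HP1-beta and 50 nM biotinylated H3K9me3 peptide was read by AlphaScreen. Buffer was PBS pH 7.4 with 0.01% Tween-20. Incubations ran 30 min at room temperature, with 10 ug/mL donor/acceptor beads.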
# BAZ2B block: qHTS Assay for Inhibitors of BAZ2B. Potency, µM (highest dose often 114 µM), actives largely listed as inhibitors. actives 4.4% (n = 360,000). AID 504333, 2011. AlphaScreen BAZ2B-H3K14Ac peptide displacement; note: nearly all actives have a fitted effect of over 60% in size
#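 Multi-concentration screen (max 110 uM) measuring displacement of acetylated histone H3 peptide from BAZ2B by AlphaScreen, using 50 nM protein, 50 nM peptide and 10 ug/mL streptavidin donor plus Ni-chelate acceptor beads.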
# JMJD2A Tudor: qHTS Assay for Inhibitors of JMJD2A-Tudor Domain; Lysine-specific demethylase 4A (Homo sapiens), O75164; AlphaScreen JMJD2A-Tudor / H3K4me3 peptide binding; Potency, µM (top dose mostly 114 µM), usual class: inhibitors; actives 4.4% (n = 390,000); note: nearly all actives have a fitted effect of over 50% in size
# Sfp PPTase inh: qHTS Assay for Inhibitors of Bacillus subtilis Sfp phosphopantetheinyl transferase (PPTase); Biochemical Sfp PPTase activity, qHTS; Potency, µM, actives largely listed as inhibitors; actives 3.5% (n = 310,000); AID 1490, 2009;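 note: the enzyme is Sfp with the accession as filed and its product quenches rhodamine fluorescence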
#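 Fluorescence-quenching assay with 15 nM Sfp, 5 uM rhodamine-CoA and 12.5 uM BHQ-2-labelled ybbR peptide in pH 7.6 Hepes/MgCl2 buffer. Enzyme was pre-incubated with compound for 15 min at room temperature. Rate was taken from the 30-min fluorescence change (525/598 nm).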
# G9a inh: qHTS Assay for Inhibitors of Histone Lysine Methyltransferase G9a. Histone-lysine N-methyltransferase EHMT2 (Homo sapiens), Q96KQ7. G9a H3K9 monomethylation, AlphaScreen, 2 h. Potency, µM (doses to about 102 µM), actives largely listed as inhibitors. actives 8.8% (n = 350,000). AID 504332, 2011; note: nearly all actives have a fitted effect of over 75% in size
#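 AlphaScreen read-out: biotin-H3K9 peptide (500 nM) methylation by 20 nM enzyme with 20 uM SAM, 2 h at room temperature after 15 min compound preincubation; anti-monomethyl H3K9 antibody plus donor/acceptor beads, 10 min dark.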
# Hits are given with their value; – = inactive; ? = inconclusive; · = not tested or not shown; [ ] = remark or other dose. Only some compounds are listed: those with a hit (about 12% of all), similar ones and a draw of the others. Calls come from the whole dose curve; as a rule, active = well fitted curve in the direction sought with a large enough effect; inconclusive = small, poorly fitted or top-dose-only effect, or another doubt; inactive = no such curve, though single readings can be large; an effect the other way counts as inactive or inconclusive.
SMILES,HP1b chromo inh,BAZ2B block,JMJD2A Tudor,Sfp PPTase inh,G9a inh
O=C(Nc1nc2cc3c(cc2s1)OCCO3)C1=COCCO1,–,–,?,–,–
Nc1c(-c2ccccc2)c(CSc2nc3ccccc3[nH]2)nn1-c1ccc(C(=O)O)cc1,?,–,22.4µM,–,?
O=C(N/N=C/c1ccccc1C(=O)O)c1ccncc1,–,–,–,–,–
COc1ccc2c(c1)c1c(c(=O)n(-c3ccccc3)c(=O)n1CC(=O)Nc1ccc(C)c(C)c1)n2C,–,–,–,·,–
COC1=C/C(=C/c2c(O)c(C#N)c3ccccn23)C=CC1=O,?,50µM,22µM,?,?
O=C1CC(SCc2nc3ccccc3[nH]2)C(=O)N1c1ccc(F)cc1 (centres undefined),–,–,–,–,?
O/N=C1\CCCCc2ccccc21,–,–,–,–,–
N#Cc1ccc(/C=C/C(=O)c2cccnc2)cc1,–,·,–,50µM,25µM
CCOC(=O)C(C(=O)OCC)c1cc(Br)c2noc3c2c1C(=O)c1ccccc1-3,?,7.94µM,50.1µM,0.708µM,2.51µM
COc1ccc(NC(=O)CN(C)CC(=O)NCC2CCCCC2)cc1,–,–,?,·,56µM
COCCNC(=O)C1CCN(Cc2cccc(OCc3ccccc3)c2)CC1,?,?,0.794µM,–,–[0.501 µM]
O=C(Cn1c(=O)n(Cc2ccc(F)cc2)c(=O)c2ccccc21)NCC1CCCO1 (centres undefined),–,–,–,–,–
Cc1cc2oc3c(c(=O)c2cc1C)C(c1ccc(F)cc1)N(CCCN1CCOCC1)C3=O (centres undefined),–,–,–,–,?
CC1C/C(=C/c2cccs2)C(=O)/C(=C/c2cccs2)C1 (centres undefined),?,?,?,–,35.5µM
CCOC(=O)CSC1=C(C#N)C(c2ccc(C)o2)CC(=O)N1 (centres undefined),–,–,–,–,?
NC(=O)c1ccsc1NC(=O)CCS(=O)(=O)c1ccccc1,–,–,–,–,–[12.7 µM]
COc1ccc(CCNC(=O)C(=O)NCC(c2cccnc2)N2CCN(c3ccccc3)CC2)cc1 (centres undefined),–,–,–,·,–
Cc1cc(C)n2nc3nc(N4CCCCC4)nc(-c4ccco4)c3c2n1,–,79µM,?,?,4µM
COc1ccccc1CCNC(=O)C(=O)NCC1OCCN1C(=O)c1ccc(Cl)cc1 (centres undefined),–,–,–,–,–
Cc1c(NC(=S)NC(=O)c2sc3ccccc3c2Cl)cccc1C(=O)O,–,50µM,?,–,4.5µM
COc1ccc(OC)c(S(=O)(=O)Nc2cccc3c(O)cccc23)c1,–,·,–,·,·
CC1C/C(=C/c2ccccn2)C(=O)/C(=C/c2ccccn2)C1 (centres undefined),–,?,–,44.7µM,50.1µM
C=C(C)C(O)C(CC/C=C(\C)C(=O)OCC)OC (centres undefined),·,·,·,–,·
CC(/C=N/NC(=O)c1nnn(-c2nonc2N)c1CN1CCCCC1)=C\c1ccccc1,–,–,–,–,·
Cc1cc(OCCN2CCCC2)ccc1[N+](=O)[O-],–,?,3.2µM,–,7.9µM
SMILES,HP1b chromo inh,BAZ2B block,JMJD2A Tudor,Sfp PPTase inh,G9a inh
CN(C)/C=C/C1=CC(=O)CC(C)(C)C1,–,–,–,–,–
COc1cc2c(cc1OC)C(c1ccc(Cl)cc1)=NCC2,–,–,–,–,–
CC1CCCCC1NC(=S)NC(=O)c1sc2ccccc2c1Cl (centres undefined),–,–,–,32µM,·
O=S(=O)(O)c1cccc2cccc(Nc3ccccc3)c12,–,·,50µM,·,·
O=C(CSc1nc(-c2ccccc2)nn1C(=O)c1ccccc1)Nc1cccc([N+](=O)[O-])c1,–,56µM,?,–,·
O=[N+]([O-])c1ccc(Cl)cc1Sc1nc2ccccc2o1,13µM,14µM,45µM,–,?
Cc1ccc(NC(=S)N(CCCN2CCCC2)Cc2cccn2Cc2ccc(Cl)cc2)cc1Cl,–,?,?,–,32µM
CCCCn1c(N)c(N(CCC(C)C)C(=O)c2cc(S(=O)(=O)N3CCOCC3)ccc2F)c(=O)[nH]c1=O,–,–,–,·,–[0.501 µM]
COc1cccc(CNC(=O)c2nn(C)c3c2CSc2ccccc2-3)c1,–,–,–,·,–
Cc1oc2c(Cl)c(Cl)c(O)c(CN(C)C)c2c1C(=O)c1ccc(Cl)cc1,–,44.7µM,?,–,?
Cc1ccc(S(=O)(=O)Nc2ccc(O)c(Sc3ncn[nH]3)c2)cc1,–,–,–,–,?
